PubChem BioAssay (EPA / NIEHS)
Calls of active or inactive are those of the source. Rule for the calls: active = hit-call score of the fitted dose curve at least 0.9, where 1 is the maximum; inactive = score below 0.9.

Assays:
[1] = APR_HepG2_P-H2AX_72hr: Apredica 72-hour HepG2 Assay for H2AX Phosphorylation (AID 2282916); conditions: imaging, actives raise or lower the signal;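 note: phospho-histone H2A.x immunostain intensity per cell marking DNA damage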
Outline: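 Phospho-H2A.x imaging endpoint in HepG2 after 72 hr compound exposure (0.39–200 uM, duplicate wells). Activity derived by bidirectional curve fitting with DMSO as baseline.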

[2] = APR_HepG2_MitoMembPot_72hr: Apredica 72-hour HepG2 Assay for Mitochondrial Membrane Potential (AID 2282917); conditions: imaging, actives raise or lower the signal
Outline: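 HepG2 cells exposed 72 h to compounds at 0.39–200 uM (0.5% v/v DMSO, duplicates); MitoTracker Red CMXRos 250 nM loaded 30 min before 3.7% formaldehyde fixation, imaged by HCS fluorescence. Bidirectional fit versus DMSO.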

[3] = APR_HepG2_MicrotubuleCSK_72hr: Apredica 72-hour HepG2 Assay for Microtubule CSK Stabilty (AID 2282919); conditions: HepG2 microtubule cytoskeleton, high-content imaging, actives raise or lower the signal
Outline: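 Ten-point dosing (0.39–200 uM, 0.5% DMSO) of HepG2 for 72 hr, with taxol as the cytoskeletal positive control. The cells were formaldehyde-fixed and then stained with alpha-tubulin/Cy5 and Hoechst. Imaging at 20x used a −2 um Z offset for tubulin.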

[4] = APR_HepG2_P-H2AX_24hr: Apredica 24-hour HepG2 Assay for H2AX Phosphorylation (AID 2282920); conditions: high-content imaging, actives raise or lower the signal
Outline: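 Signal comes from a FITC-labeled secondary detecting phospho-histone H2A.x in fixed HepG2 cells, quantified by automated imaging at 20x. Dosing ran 24 hr across 0.39–200 uM with 0.5% v/v DMSO.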

[5] = APR_HepG2_StressKinase_72hr: Apredica 72-hour HepG2 Assay for Stress Kinase (AID 2282921); conditions: HepG2 stress kinase (phospho-c-Jun) imaging, actives raise or lower the signal
Outline: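 Stress kinase signal reflects nuclear phospho-c-Jun staining in fixed, permeabilized cells exposed 72 h to compound at 0.39–200 uM; DMSO-normalized, fitted for increases or decreases.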

[6] = APR_HepG2_StressKinase_24hr: Apredica 24-hour HepG2 Assay for Stress Kinase (AID 2282922); conditions: HepG2 stress kinase (phospho-c-Jun) imaging, actives raise or lower the signal
Outline: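 After 24 hr compound treatment (up to 200 uM, final DMSO 0.5% v/v), HepG2 cells are fixed and multiplex-labeled; phospho-c-Jun intensity is captured by high-content fluorescence imaging and analyzed relative to DMSO.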

[7] = APR_HepG2_p53Act_72hr: Apredica 72-hour HepG2 Assay for p53 Activation (AID 2282923); conditions: high-content imaging, actives raise or lower the signal;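 note: average cellular p53 protein immunofluorescence intensity in HepG2 cells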
Outline: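 Fixed-cell p53 staining (sheep primary, Cy5 secondary) measured by fluorescence imaging following 72 hr treatment at 0.39–200 uM in 0.5% DMSO; DMSO served as negative control and baseline.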

[8] = APR_HepG2_MitoMass_72hr: Apredica 72-hour HepG2 Assay for Mitochondrial Mass (AID 2282924); conditions: high-content imaging, actives raise or lower the signal;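 note: MitoTracker Red CMXRos stain intensity per cell imaged as mitochondrial mass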
Outline: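 Steps: treat HepG2 72 hr (0.39–200 uM, duplicate wells); load MitoTracker Red CMXRos, 250 nM, 30 min; fix with 3.7% formaldehyde, permeabilise with 0.5% Triton X-100; capture images, nuclei via Hoechst 33342; fit bidirectionally against DMSO.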

[9] = APR_HepG2_NuclearSize_72hr: Apredica 72-hour HepG2 Assay for Nuclear Size (AID 2282925); conditions: high-content imaging, actives raise or lower the signal
Outline: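 Compounds (0.39–200 uM, final DMSO 0.5%) were applied to HepG2 for 72 hr. Cells were then formaldehyde-fixed, permeabilized and labelled with Hoechst 33342. Nuclear diameter was quantified from six images per well.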

[10] = APR_HepG2_MitoticArrest_72hr: Apredica 72-hour HepG2 Assay for Mitotic Arrest (AID 2282918); conditions: high-content imaging, actives raise or lower the signal
Outline: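 Mitotic arrest in HepG2 is scored from phospho-histone H3 staining after 72 hr dosing across 0.39–200 uM, with DMSO at 0.5% v/v. Nuclei are identified by Hoechst 33342 and fluorescence intensity is quantified per cell.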

Measured: AC50

Cc1ccc(N)c(N)c1
inactive: [1] | [2] | [3] | [4] | [5] | [6] | [7] | [8] | [9]

OCCOCCO
inactive: [1] | [2] | [10] | [3] | [4] | [5] | [6] | [8] | [9]

CC(C)(O)c1cnn2c(-c3ccc(F)c(-c4c(F)cccc4C#N)c3)cnc2n1
inactive: [5] | [7] | [9]
active: [1] 30.1 µM | [2] 83.9 µM | [3] 78.8 µM | [4] 31.4 µM | [6] 51.5 µM | [8] 76.1 µM

c1ccc2c(c1)oc1ccccc12
active: [10] 0.0888 µM
inactive: [1] | [2] | [3] | [4] | [5] | [6] | [7] | [8] | [9]

CN(C)[C@@H]1C(=O)C(C(N)=O)=C(O)[C@@]2(O)C(=O)C3=C(O)c4c(O)cccc4[C@@](C)(O)[C@H]3C[C@@H]12
inactive: [1] | [2] | [3] | [4] | [5] | [6] | [7] | [8] | [9]

Cn1cc(-c2ccccc2)c(=O)c(-c2cccc(C(F)(F)F)c2)c1
inactive: [1] | [2] | [10] | [3] | [4] | [5] | [6] | [7] | [8] | [9]

COc1cc(C=O)cc2c1[C@H](COC(N)=O)[C@]1(OC(C)=O)ON2C[C@H]2[C@@H]1N2C(C)=O
inactive: [1] | [2] | [10] | [3] | [4] | [5] | [6] | [7] | [8] | [9]

Nc1ccc(Cl)cc1N
inactive: [2] | [5] | [6] | [8] | [9]
active: [1] 5.9 µM | [3] 3.83 µM | [4] 1.2 µM | [7] 3.54 µM

CC(O)CCO (stereo not given)
inactive: [1] | [2] | [3] | [4] | [5] | [6] | [7] | [8] | [9]

O=C(N[C@H](c1ccccc1)[C@@H]1CN2CCC1CC2)c1c(Cl)ccc(C(F)(F)F)c1Cl
active: [1] 44 µM | [4] 117 µM
inactive: [2] | [3] | [5] | [6] | [7] | [8] | [9]

CN(C)C(=O)Nc1ccc(Cl)cc1
inactive: [1] | [2] | [3] | [4] | [5] | [6] | [7] | [8] | [9]

Nc1ccc(N=Nc2ccccc2)cc1
inactive: [4] | [5] | [6] | [9]
active: [1] 63.4 µM | [7] 71.1 µM

Cc1ccc(N=C=O)cc1N=C=O
inactive: [2] | [10] | [3] | [4] | [5] | [6] | [7] | [8] | [9]

CCN(CC)N=O
inactive: [2] | [10] | [3] | [4] | [5] | [6] | [7] | [8] | [9]

Clc1ccc(C(c2ccc(Cl)cc2)C(Cl)Cl)cc1
inactive: [2] | [6] | [8] | [9]
active: [1] 104 µM | [3] 156 µM | [4] 108 µM | [5] 114 µM | [7] 87.1 µM

ClCCOCCCl
inactive: [2] | [10] | [3] | [4] | [5] | [6] | [7] | [8] | [9]

C=CCc1ccc2c(c1)OCO2
inactive: [1] | [2] | [3] | [4] | [5] | [6] | [7] | [8] | [9]

Cc1cccc(N)c1N
active: [10] 19.8 µM | [4] 44.5 µM
inactive: [2] | [3] | [5] | [6] | [7] | [8] | [9]

Oc1ccc2ccc3cccc4ccc1c2c34
active: [1] 50.3 µM | [2] 75.4 µM | [3] 85.4 µM | [4] 62.9 µM | [6] 80.8 µM | [8] 46.4 µM | [9] 69.6 µM
inactive: [5] | [7]

ClC1=C(Cl)[C@]2(Cl)[C@H]3[C@H]([C@@H]4C=C[C@H]3C4)[C@@]1(Cl)C2(Cl)Cl
active: [10] 32.9 µM | [4] 50.7 µM | [5] 53.4 µM | [7] 45.3 µM
inactive: [2] | [3] | [6] | [8] | [9]
